Reference: PMC4336329 (PLoS ONE, 2015)
In all, about 310,000 compounds went through this assay and about 14,000 (4.5%) showed an effect of 50% or more. Effects have a minus sign here. This is one part of a sample in which strong results are shown more often than they occur.

The compounds below were run against human ether-à-go-go-related gene (hERG) potassium channel (human, UniProt Q12809) (assay: primary screen, population patch clamp on CHO cells stably expressing hERG; higher = less effect of the substance).
human ether-à-go-go-related gene (hERG) potassium channel, sequence (Q12809 whole entry, looked up): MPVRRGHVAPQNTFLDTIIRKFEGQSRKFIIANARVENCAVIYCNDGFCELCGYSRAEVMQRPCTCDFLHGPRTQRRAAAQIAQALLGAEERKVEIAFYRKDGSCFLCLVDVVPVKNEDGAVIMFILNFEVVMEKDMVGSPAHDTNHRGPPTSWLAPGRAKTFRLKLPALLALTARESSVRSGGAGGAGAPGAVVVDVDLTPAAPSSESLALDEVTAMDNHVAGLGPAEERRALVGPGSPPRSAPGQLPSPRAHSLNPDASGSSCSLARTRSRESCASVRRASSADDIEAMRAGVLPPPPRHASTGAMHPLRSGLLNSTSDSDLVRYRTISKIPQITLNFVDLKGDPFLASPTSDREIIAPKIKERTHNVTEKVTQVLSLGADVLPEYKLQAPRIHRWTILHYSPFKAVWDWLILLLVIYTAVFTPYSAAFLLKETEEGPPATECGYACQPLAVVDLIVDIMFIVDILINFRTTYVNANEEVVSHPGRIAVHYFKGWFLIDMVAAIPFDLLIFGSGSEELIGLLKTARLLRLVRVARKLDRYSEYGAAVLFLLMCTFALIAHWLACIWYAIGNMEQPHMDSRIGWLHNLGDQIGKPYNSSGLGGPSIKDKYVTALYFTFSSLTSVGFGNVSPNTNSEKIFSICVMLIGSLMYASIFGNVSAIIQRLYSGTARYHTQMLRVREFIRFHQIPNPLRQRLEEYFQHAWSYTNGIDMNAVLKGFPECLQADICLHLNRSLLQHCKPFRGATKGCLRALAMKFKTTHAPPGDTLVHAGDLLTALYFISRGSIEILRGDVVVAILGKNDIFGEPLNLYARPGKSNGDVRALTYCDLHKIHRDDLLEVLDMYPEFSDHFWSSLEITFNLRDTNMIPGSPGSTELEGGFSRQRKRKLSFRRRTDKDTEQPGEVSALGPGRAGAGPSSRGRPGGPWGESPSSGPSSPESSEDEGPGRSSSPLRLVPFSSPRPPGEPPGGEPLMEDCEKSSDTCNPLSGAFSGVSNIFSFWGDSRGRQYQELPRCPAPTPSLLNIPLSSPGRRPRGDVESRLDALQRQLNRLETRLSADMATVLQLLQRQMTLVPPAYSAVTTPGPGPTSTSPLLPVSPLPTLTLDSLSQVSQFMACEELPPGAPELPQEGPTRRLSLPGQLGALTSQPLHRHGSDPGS
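Note: peak tail current of the secondary pulse compared with the same well before compound.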

| SMILES | hERG current change (%, negative = inhibition) at 10uM [%] |
| --- | --- |
| O=C(NCC(c1ccco1)N1CCc2ccccc2C1)c1ccc(Cl)c([N+](=O)[O-])c1 (centres unmarked) | -55.5 |
| O=C1N/C(=N\c2ccccn2)SC1Cc1ccc(Cl)cc1 (centres unmarked) | 4.11 |
| C/C(=N/NC(=O)CNC(=O)C1COc2ccccc2O1)c1ccc([N+](=O)[O-])cc1 (centres unmarked) | -64.7 |
| O=C(Cn1nnc(-c2ccccc2)n1)Nc1cccc(S(=O)(=O)N2CCOCC2)c1 | -56.2 |
| COc1ccc(C(O)(CCN2CCCCC2)C2CCCCC2)cc1.Cl (centres unmarked) | -27.4 |
| CC(C)(C)n1nnnc1CN(Cc1cccnc1)Cc1ccccc1Cl | -33 |
| CCCn1c2ccccc2c2cnn(CC(=O)NC3CCC(C)CC3)c(=O)c21 (centres unmarked) | 9.11 |
| Cc1cccc(C(=O)N2CC3(C)CC2CC(C)(C)C3)c1 (centres unmarked) | 0.368 |
| COc1ccc(S(=O)(=O)N2CCOCC2)cc1NC(=O)c1sccc1C | -3.22 |
| CCOC(=O)CN1CC23C=CC(O2)C(C(=O)Nc2ccc(C(C)=O)cc2)C3C1=O (centres unmarked) | 4.98 |
| CCOC(=O)N1CCN(C(=O)c2ccc3c(c2)N(C)C(=O)/C(=C\c2ccc(OCC)c(OC)c2)S3)CC1 | -32.5 |
| Fc1ccc(N2CCN(c3nc(CN4CCOCC4)nc4scc(-c5ccccc5)c34)CC2)cc1 | -5.05 |
| Cc1ccc(-c2c(C(=O)N/N=C/c3cccs3)nnn2-c2nonc2N)cc1 | 29.8 |
| CC(C)=CCN1CCN(Cc2cn(C(C)C)c3ccccc23)CC1CCO (centres unmarked) | -10.5 |
| Cc1cc(/C=N/NC(N)=O)c(C)n1-c1ccc(F)cc1 | -2.06 |
| O=C1c2oc3ccccc3c(=O)c2C(c2ccccn2)N1Cc1ccccc1 (centres unmarked) | 5.53 |
| O=S(=O)(NC1CCCCC1Sc1ncccn1)c1ccc(Cl)cc1 (centres unmarked) | -50.9 |
| CC(C)(C)C1CCC(OCC(O)CN2CCN(c3ccccc3)CC2)CC1.Cl (centres unmarked) | 1.42 |
| Cc1ccc(C(=O)N/C(=C\c2ccccc2)C(=O)NCc2cccnc2)cc1 | -71.9 |
| Cc1ccc(-c2nn(-c3cccc(F)c3)cc2CN2CCN(c3ccccn3)CC2)o1 | -26.5 |
| CCc1ccc2oc(C(=O)N3CCN(C)CC3)cc(=O)c2c1 | -32.4 |
| CCOc1cc(/C=C(\C#N)C(N)=O)ccc1OCc1c(C)no[n+]1[O-] | -0.204 |

| SMILES | hERG current change (%, negative = inhibition) at 10uM [%] |
| --- | --- |
| Cc1c(C(=O)Nc2cccc(Cl)c2)cn2c(nc3ccccc32)c1C#N | 6.75 |
| CC1CCC(C(C)C)C(OC(=O)CSc2nnc(N)s2)C1 (centres unmarked) | 3.01 |
| COc1ccc2cc(N=Cc3nc(-c4ccc(C)cc4)oc3O)cnc2c1 | 1.84 |
| CCOC(=O)c1sc2nc(C)nc(NCc3ccc(Cl)cc3)c2c1C | -80.6 |
| Cc1c(NC(=O)c2ccccc2)c(=O)n(-c2ccccc2)n1C | -3.48 |
| Cc1ccc(OCCCNC2CCCC2)cc1 | -0.454 |
| CCCCN1CCC(COC(=O)c2cc(Cl)c(N)c3c2OCCO3)CC1.Cl | -59.4 |
| CC(=O)Nc1cccc(NC(=O)C(F)(F)F)c1 | 21.2 |
| CN(C)CCSc1nc(-c2ccccc2)nc2c1COC(C)(C)C2 | -69.1 |
| CCc1ccc(-c2cc(C(=O)Nn3cnnc3)c3ccccc3n2)cc1 | 10.7 |
| COCCn1nnnc1CN1CCC(Cc2ccccc2)CC1.Cl | -3.18 |
| Oc1ccccc1N1CCN(C(c2ccccc2)c2ccccc2)CC1 | 12.6 |
| CNC(=O)c1cccn1-c1ccsc1C(=O)OC | 7.33 |
| CCn1ccnc1CN(C)C(=O)CCc1nnc(CCCc2ccccc2)o1 | -7.7 |
| CCN(CC)CCN(C(=O)c1ccc2c(c1)CCCC2)c1nc2c(C)cccc2s1.Cl | -30.2 |
| CS(=O)(=O)N1CCN(c2ccccc2NC(=O)c2ccc([N+](=O)[O-])o2)CC1 | -25.2 |
| CCN(CC)CCN1C(=O)c2ccccc2NC1c1cc(OC)c(OC)c(OC)c1 (centres unmarked) | -40.7 |
| O=C(NC(=S)Nc1ccc2oc(=O)ccc2c1)c1cccc(Cl)c1 | 4.11 |
| CCOc1ccc(C(=O)NCc2cccnc2)cc1[N+](=O)[O-] | -76 |
| CCCc1cc(=O)oc2cc(C)cc(OC(C)C(=O)NCCCn3ccnc3)c12 (centres unmarked) | -65.3 |
| COc1cccc(CN(C)C(=O)C2CC(=O)N(c3ccc4c(c3)OCCO4)C2)c1 (centres unmarked) | 12.1 |
| Cn1cc(C(=O)c2ccc(F)cc2)cc1-c1nc2ccccc2n1C | -50.5 |

| SMILES | hERG current change (%, negative = inhibition) at 10uM [%] |
| --- | --- |
| CC(C)n1nc(C(=O)N2CCN(S(=O)(=O)c3cccs3)CC2)c2ccccc2c1=O | -28.7 |
| CCn1c(SCC(=O)Nc2c(C)n(C)n(-c3ccccc3)c2=O)nc2c1c(=O)n(C)c(=O)n2C | 18.2 |
| COc1cc(CNCc2cccs2)ccc1OCc1ccccc1.Cl | -31.8 |
| Cc1ccc(NC(=O)CNCc2ccccc2)c(Br)c1 | 0.831 |
| COC(=O)c1ccc(-n2c(C)cc(C(=O)CSc3cccc[n+]3[O-])c2C)cc1 | 21.2 |
| COCC(C)NCc1ccc(C)cc1C (centres unmarked) | -14.3 |
| OCC1(CCOc2ccccc2)CCN(Cc2cccn2-c2ncccn2)CC1 | -82.2 |
| Clc1ccccc1Cc1noc(CN2CCCCC2CCc2ccccn2)n1 (centres unmarked) | -29.4 |
| CC1(C)C=C2[C@H]3CC[C@@H]4[C@@]5(C)CCC(=O)C(C)(C)[C@@H]5CC[C@@]4(C)[C@]3(C)CC[C@@]2(C(=O)O)CC1 | -1.05 |
| CCC1CCc2sc(C(=O)NCc3ccccn3)cc2C1 (centres unmarked) | -3.79 |
| O=C(Nc1ccc2c(c1)OCO2)c1ccccc1SCC(=O)N1CCCC1 | 5.23 |
| CSc1ccccc1NC(=O)CN1CCCCC1C (centres unmarked) | 0.324 |
| Clc1c(CSc2nc3ccccc3o2)nc2sccn12 | 5.65 |
| Cc1ccc(-n2c(=O)[nH]cc(C(=O)Nc3ccc4c(c3)OCCO4)c2=O)cc1 | 18.3 |
| CCc1cc(=O)oc2cc(C)cc(OCC(=O)NCCCn3ccnc3)c12 | -55.3 |
| O=C(O)CCC(=O)NNC(=O)COc1cccc(Cl)c1 | 2.84 |
| Cc1ccc(S(=O)(=O)CC(=O)N2CCN(c3ccccc3F)CC2)cc1 | -16.8 |
| CC(=O)c1ccc(NC(=O)CN2CCC(C(=O)c3ccc(F)cc3)CC2)cc1 | -22.9 |
| COCCNCCCCOc1ccc(Br)cc1C.O=C(O)C(=O)O | -36.7 |
| Cc1nonc1NC(=O)CSc1nc2cc(Cl)ccc2c2c1CCCC2 | 2.15 |
| O=C(N/C(=C\c1cccc([N+](=O)[O-])c1)C(=O)N1CCCCC1)c1cccs1 | 7.93 |
| Cc1nccn1CC(O)COc1ccccc1 (centres unmarked) | -0.412 |

| SMILES | hERG current change (%, negative = inhibition) at 10uM [%] |
| --- | --- |
| c1ccc(-n2cnc3cc(NCc4ccco4)ccc32)cc1 | -49.8 |
| Nc1nc(CN2CCN(C(c3ccccc3)c3ccccc3)CC2)nc(Nc2ccccc2)n1 | -18.4 |
| CC1CC(C)CN(CCCNC(=O)CCC(=O)N2CC(C)Oc3ccccc32)C1 (centres unmarked) | -32.2 |
| NC(=O)c1nsc(C(=O)N(CCCN2CCOCC2)C(C(=O)NC2CCCCC2)c2ccc(Cl)cc2)c1N (centres unmarked) | -42.8 |
| CC(Oc1ccc(Br)cc1)C(=O)NC1CCCCCC1 (centres unmarked) | -12.4 |
| COc1ccc(CN2CCN(Cc3cc4ccccc4o3)CC2CCO)c(F)c1 (centres unmarked) | -60.9 |
| COc1ccc(N(CC(=O)Nc2cc(OC)c(OC)cc2C(=O)O)S(=O)(=O)c2c(C)noc2C)cc1 | 15.9 |
| CCOC(=O)C1=C(C)OC(N)=C(C#N)C1c1cccs1 (centres unmarked) | 8.62 |
| CCN1CCN(Cc2ccc(NC(=O)c3ccc(C)c(NC(=O)N4CCNC4=O)c3)cc2C(F)(F)F)CC1 | 1.09 |
| CC(C)Sc1nsc2nc(=O)c(/C=C3\C=Nc4ccccc43)c(N)n12 | 11.7 |
| Cc1ccccc1N(C(=O)c1csnn1)C(C(=O)NC1CCCCC1)c1ccncc1 (centres unmarked) | 10.7 |
| Clc1ccc(-c2nc(/C=N/N3CCOCC3)c3ccccn23)cc1 | -5.18 |
| OC(CNCc1ccccc1)(c1ccccc1)c1ccccc1 | -9.7 |
| CCN1/C(=C/C=C/c2oc3ccc(-c4ccccc4)cc3[n+]2CC)Oc2ccc(-c3ccccc3)cc21.CCOS(=O)(=O)[O-] | -2.14 |
| O=C(NNC(=O)c1cccc(S(=O)(=O)N2CCN(c3ccccc3)CC2)c1)c1ccc(Cl)cc1 | -59.5 |
| Cc1ccc(CNC(=O)CCc2c(C)nc3c(c(C)nn3-c3ccc(C)cc3)c2C)cc1 | 10.1 |
| O=C(CSc1nnc(NC(=O)c2ccccc2F)s1)Nc1ccccc1F | 30.9 |
| Cc1ccc(CS(=O)Cc2ccc(C(=O)NCCc3ccccc3)o2)cc1 (centres unmarked) | -7.62 |
| COc1ccc(CCn2c(N)c(C#N)c3nc4ccccc4nc32)cc1OC | 4.14 |
| CSCCCNC(=O)c1ccc(OC2CCN(C(=O)c3cccnc3)CC2)cc1 | -11.4 |
